The full list was thinned out, with hits kept by preference.
nsP2pro primary – blocks chikungunya virus nsP2 protease peptide cleavage; Q8JUX6; FRET peptide cleavage, nsP2pro, fluorescence 1 h; Potency, µM (highest dose often 24.9 µM), without a hit: at the highest dose activity change, negative = inhibition, hits mostly inhibitors; 1.1% of 31,000 active; AID 1964107; further: nearly all actives have a fitted effect of over 60% in size
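Purified recombinant nsP2pro (150 nM final) in 10 mM Tris-HCl pH 8.0 with 0.01% Tween 20 was preincubated 15 min at room temperature with compound (7 concentrations, up to 25 uM). FRET peptide 2 substrate (2.5 uM final) was then added; fluorescence was read after 1 h.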
CHIKV nsP2 cell – secondary cell-based test for CHIKV nsP2 protease inhibitors | shares compounds with nsP2pro primary | cell-based CHIKV nsP2 protease reporter assay | Potency, µM (top dose mostly 51.1 µM), without a hit: at the top dose activity change, negative = inhibition, usual class: inhibitors | 10% of 450 active; further: nearly all actives have a fitted effect of over 70% in size
CHIKV NSP2 FL – inhibits full-length CHIKV NSP2 enzyme. shares compounds with nsP2pro primary. Full-length CHIKV NSP2 protease enzymatic counterscreen. Potency, µM (highest dose often 50.7 µM), for the others: at the highest dose activity change, negative = inhibition, usual class: inhibitors. 39% of 410 active. AID 1964101; further: nearly all actives have a fitted effect of over 65% in size
Furin counter – human furin inhibition, counterscreen for nsP2pro inhibitors; Recombinant human furin enzymatic counterscreen, fluorogenic substrate; 6% of 410 active; Potency, µM (top dose mostly 50.6 µM), for inactives: top-dose activity change, negative = inhibition, actives largely listed as inhibitors; shares compounds with nsP2pro primary
Target sequence (P09958 whole entry, looked up): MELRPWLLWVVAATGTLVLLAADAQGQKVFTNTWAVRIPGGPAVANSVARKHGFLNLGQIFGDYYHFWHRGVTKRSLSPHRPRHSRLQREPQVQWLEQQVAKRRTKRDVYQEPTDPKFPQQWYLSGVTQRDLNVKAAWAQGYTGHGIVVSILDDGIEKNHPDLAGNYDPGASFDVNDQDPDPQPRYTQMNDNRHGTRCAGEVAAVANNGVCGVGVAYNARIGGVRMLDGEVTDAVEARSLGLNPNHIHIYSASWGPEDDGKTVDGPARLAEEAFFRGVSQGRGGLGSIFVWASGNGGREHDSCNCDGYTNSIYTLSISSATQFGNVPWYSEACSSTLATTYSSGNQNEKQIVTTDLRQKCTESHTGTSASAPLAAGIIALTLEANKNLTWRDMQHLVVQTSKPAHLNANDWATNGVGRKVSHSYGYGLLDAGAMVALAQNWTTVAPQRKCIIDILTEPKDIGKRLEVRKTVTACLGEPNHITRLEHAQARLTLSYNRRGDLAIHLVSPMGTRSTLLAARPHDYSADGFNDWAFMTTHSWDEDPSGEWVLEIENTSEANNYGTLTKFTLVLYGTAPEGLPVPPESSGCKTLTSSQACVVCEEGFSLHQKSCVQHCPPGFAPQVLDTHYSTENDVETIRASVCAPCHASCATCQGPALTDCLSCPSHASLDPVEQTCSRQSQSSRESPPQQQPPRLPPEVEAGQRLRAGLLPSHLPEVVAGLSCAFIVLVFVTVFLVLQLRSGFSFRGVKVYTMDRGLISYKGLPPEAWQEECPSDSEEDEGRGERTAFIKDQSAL
NS23 peptide cs – blocks CHIKV nsP2 protease cleavage of endogenous NS2/3 peptide. Purified CHIKV nsP2 protease, endogenous NS2/3 peptide cleavage. Potency, µM (doses to about 51 µM), for inactives: at the highest dose activity change, negative = inhibition, usual class: inhibitors. AID 1964103. shares compounds with nsP2pro primary. 34% of 410 active; further: nearly all actives have a fitted effect of over 55% in size
Papain cs – papain protease inhibition, counterscreen for nsP2pro inhibitors | shares compounds with nsP2pro primary | purified papain protease activity, enzymatic inhibition | Potency, µM (top dose mostly 51 µM), for the others: top-dose activity change, negative = inhibition, usual class: inhibitors | 5% of 410 active | AID 1964104
nsP2pro conf qHTS – confirmation of CHIKV nsP2 protease inhibitors; CHIKV nsP2 protease enzymatic activity, qHTS; Potency, µM (series often up to 25.5 µM), for the others: at the top dose activity change, negative = inhibition, hits mostly inhibitors; shares compounds with nsP2pro primary; 43% of 410 active; further: nearly all actives have a fitted effect of over 75% in size
HCV NS3 counter – HCV NS3/4A protease inhibition, counterscreen | Potency, µM (titrated, usually from 50.9 µM), most hits filed as inhibitors | 20% of 410 active | AID 1964106 | HCV NS3/4A protease biochemical counterscreen | shares compounds with nsP2pro primary; further: nearly all actives have a fitted effect of over 55% in size
An asterisk follows results filed as active; i = inactive; u = inconclusive; ! = not active in a repeat; [ ] = dose if it differs, or a comment. The call rests on the fitted dose curve. On the % scale 0 is the no-effect control and ±100 the full control effect; potency means the concentration at half of the fitted maximal effect.

SMILES | nsP2pro primary | others
CC(=O)NCCc1c[nH]c2ccccc12 | 4%[39.2 µM]
Cn1cc(C2=C(c3cn(CCCN)c4ccccc34)C(=O)NC2=O)c2ccccc21 | 9%
CCOC(=O)OCC/C(SC(=O)OCC)=C(\C)N(C=O)Cc1cnc(C)nc1N | 0%
CC(=O)N1c2nc(-c3ccco3)nn2C2(CCCCC2)[C@@H]2CCCC[C@@H]21 | -28%
[O-][n+]1ccccc1SSc1cccc[n+]1[O-] | 2.7µM* | CHIKV nsP2 cell=u;CHIKV NSP2 FL=8.2µM*;Furin counter=-12%;NS23 peptide cs=9.2µM*;Papain cs=2%;nsP2pro conf qHTS=1.6µM*;HCV NS3 counter=i
Cc1cnc(-c2ccccc2C(C)C)nc1NCc1ccc(-c2ccnc(C(F)(F)F)c2)cc1 | -5%
CCCS(=O)(=O)Nc1ccc(=O)n2c1[C@@H]1C[C@@H](CN(C(=O)Nc3ccc(OC)cc3)C1)C2 | u | CHIKV nsP2 cell=3%;CHIKV NSP2 FL=u;Furin counter=-9%;NS23 peptide cs=u;Papain cs=-2%;nsP2pro conf qHTS=u;HCV NS3 counter=u
O=C(Nc1ccc([N+](=O)[O-])cc1)Nc1ccc([N+](=O)[O-])cc1 | -8%
COc1ccc([N+](=O)[O-])c(S(=O)(=O)c2ccccc2)n1 | 2.2µM* | CHIKV nsP2 cell=1.8µM*;CHIKV NSP2 FL=13µM*;Furin counter=u;NS23 peptide cs=3.3µM*;Papain cs=-12%;nsP2pro conf qHTS=5.7µM*;HCV NS3 counter=u
O=C(Nc1ccc(F)cc1)c1ccc2cc[nH]c2n1 | -3%[39.2 µM]
C[C@@H]1O[C@@H](O[C@H]2[C@@H]3C=CO[C@@H](O[C@@H]4O[C@H](CO)[C@@H](O)[C@H](O)[C@H]4O)[C@@H]3[C@@]3(CO)O[C@@H]23)[C@H](OC(=O)/C=C/c2ccc(O)c(O)c2)[C@H](O)[C@H]1O | u | CHIKV nsP2 cell=-3%[17.6 µM];CHIKV NSP2 FL=-2%[17.3 µM];Furin counter=-9%[17.3 µM];NS23 peptide cs=-13%[17.2 µM];Papain cs=-12%[17.2 µM];nsP2pro conf qHTS=-24%[8.62 µM];HCV NS3 counter=i
CC1CC(O)CC(C)(C)C1(O)CCO (stereo not drawn) | -2%[39.2 µM]
Clc1ccc(N2C[C@H]3CC[C@@H](C2)N3)nn1 | 5µM* | CHIKV nsP2 cell=1%;CHIKV NSP2 FL=4.1µM*;Furin counter=u;NS23 peptide cs=15µM*;Papain cs=u;nsP2pro conf qHTS=3.6µM*;HCV NS3 counter=i
O=C(NCC1CN(CC2CC2)CC12CN(c1ccccc1)C2)Nc1ccccc1 (stereo not drawn) | -6%[39.2 µM]
O=C(NCC(F)(F)F)c1cc(C2CCN(C(=O)c3cc(-c4ccco4)[nH]n3)CC2)[nH]n1 | 1.1µM* | CHIKV nsP2 cell=-12%
O=C1COc2c(CCNCCN(C(=O)CCNCCc3ccc(Cl)c(Cl)c3)C3CCCCC3)ccc(O)c2N1 | 47%
O=C(O[C@@H]1Cc2c(O)cc(O)cc2O[C@@H]1c1cc(O)c(O)c(O)c1)c1cc(O)c(O)c(O)c1 | 4.4µM*! | CHIKV nsP2 cell=-27%;CHIKV NSP2 FL=u;Furin counter=u;NS23 peptide cs=5.8µM*;Papain cs=u;nsP2pro conf qHTS=4.5µM*;HCV NS3 counter=u
CCCCCCCCCCCCCC(=O)O | -32%
COc1cccc(-c2cccc(CN3CCCC3C(=O)N3CCCCC3)c2)c1 (stereo not drawn) | i
Fc1ccc(-c2ccc(Nc3nc(-c4ccncc4)nc4ccccc34)cc2F)c(F)c1 | i
CC(=O)OCC1=C(C(=O)O)N2C(=O)[C@@H](NC(=O)Cc3cccs3)[C@H]2SC1 | 0%
CC(C)(C)OC(=O)N1CCC(c2ccc(NCc3ccc(-c4ccc(C#N)cc4)o3)cc2)CC1 | -6%
CC1C2=CC(=O)OC2(O)CC2C1C(O)CC1C(C)(CO)CCCC21C (stereo not drawn) | -10%
Oc1ccc(NCc2ccccc2OCc2ccccc2Cl)cc1 | 0.85µM* | CHIKV nsP2 cell=12µM*;CHIKV NSP2 FL=10µM*;Furin counter=-9%;NS23 peptide cs=16µM*;Papain cs=-11%;nsP2pro conf qHTS=8µM*;HCV NS3 counter=18µM*
CNC(=O)Cn1nc(C2CCN(C(=O)c3ccccc3F)CC2)c2c1CCOC2 | -7%
SMILES | nsP2pro primary | others
CC(=O)Nc1sc2c(c1-c1nc3ccccc3o1)CCN(C(C)C)C2 | i
CCCCCC[C@@H](O)C/C=C\CCCCCCCC(=O)O | -14%
Cc1cccc(-c2csc3ncnc(Sc4nnnn4C)c23)c1 | i
CN(C)C/C=C/C(=O)Nc1cc2c(Nc3ccc(F)c(Cl)c3)ncnc2cc1O[C@H]1CCOC1 | 298%
Cc1nc(CCN(C)c2ncnc3ccc(-c4ccc5c(c4)OCO5)cc23)cs1 | 1%
COc1cccc(-c2cc(C(=O)NCc3c(C)cc(C)[nH]c3=O)c3c(c2)N(C(C)C)CCO3)c1OC | 4%
CN(C)c1ccc2c(c1)OC(N)=C(C#N)C2c1cccc(C(F)(F)F)c1 (stereo not drawn) | 54%
N#Cc1cccc(-c2ccc(CNc3nc(-c4ccccc4C(F)(F)F)nc4ccccc34)cc2)c1 | -2%
CCC(CC)NC(=O)[C@@H]1COCC(=O)N1Cc1ccc(OC)cc1OC | -3%
c1ccc(CNc2ncc(-c3ccc(N4CCOCC4)cc3)c3c2OCC3)cc1 | -9%[39.2 µM]
CCCCc1ccc(O)cc1O | -6%
CC(C)Nc1cccnc1N1CCN(C(=O)c2cc3cc(NS(C)(=O)=O)ccc3[nH]2)CC1 | 1.8µM*! | CHIKV nsP2 cell=-1%;CHIKV NSP2 FL=u;Furin counter=-6%;NS23 peptide cs=u;Papain cs=-2%;nsP2pro conf qHTS=u;HCV NS3 counter=i
O=S(=O)(Nc1cc(Cl)c(Oc2cnc3ccccc3c2)c(Cl)c1)c1ccc(Cl)cc1Cl | 3%
CCS(=O)(=O)N1CCC(Oc2cccc(C(=O)NCc3ccccn3)c2)CC1 | 2%
CC1=C(c2ccc(C)c(C)c2)S(=O)(=O)N=C1N1CCC(C(=O)Nc2ccc(Cl)cc2)CC1 | -11%
CN(C)S(=O)(=O)N1CC(CNC(=O)C2CC2)C2(CCCCC2)C1 (stereo not drawn) | i
CC(=O)NCC(=O)N1CCC(c2cc(-c3ccc(F)cc3)n[nH]2)CC1 | i
COc1ccc([N+](=O)[O-])c(S(=O)(=O)c2ccc(Cl)cc2)n1 | 6.3µM* | CHIKV nsP2 cell=2.1µM*;CHIKV NSP2 FL=23µM*;Furin counter=-1%;NS23 peptide cs=5.8µM*;Papain cs=-10%;nsP2pro conf qHTS=-98%;HCV NS3 counter=i
C=C(C(=O)O[C@H]1C/C(C)=C/CC/C(CO)=C/[C@H]2OC(=O)C(=C)[C@H]12)C(O)CO (stereo partly drawn) | 5.4µM* | CHIKV nsP2 cell=u;CHIKV NSP2 FL=10µM*;Furin counter=-4%[33.5 µM];NS23 peptide cs=u;Papain cs=-5%[33.5 µM];nsP2pro conf qHTS=4.4µM*;HCV NS3 counter=i
O=C(c1cccc([N+](=O)[O-])c1)N1c2ncnn2C2(CCCCC2)[C@@H]2CCCC[C@@H]21 | -18%
Cc1nc(CNc2ncnc3ccc(-c4ccoc4)cc23)cs1 | i
COc1ncc(Nc2ncc([C@@H](C)N3CCN(S(C)(=O)=O)CC3)cc2-c2nc(C)nc(N)n2)cc1F | u | CHIKV nsP2 cell=113%;CHIKV NSP2 FL=0%;Furin counter=-17%;NS23 peptide cs=1%;Papain cs=u;nsP2pro conf qHTS=-5%;HCV NS3 counter=i
CCC(C)C(=O)OC1CCC=C2C=CC(C)C(CCC3CC(O)CC(=O)O3)C21 (stereo not drawn) | u | CHIKV nsP2 cell=37%;CHIKV NSP2 FL=7%;Furin counter=-5%;NS23 peptide cs=-11%;Papain cs=-24%;nsP2pro conf qHTS=-15%;HCV NS3 counter=i
